High-throughput results from PubChem BioAssay.
C diff HTS – inhibitors of Clostridium difficile growth. Clostridium difficile clinical isolate growth, OD600, 24 h; hits give low values. 86,000 tested, 0.25% active. AID 1259249. growth activity, negative = inhibition, % at 16 µg/mL (by protocol);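 active = mean growth activity at or below -80% and every replicate also at or below -80%; inconclusive = mean at or below -80% but some replicate above -80%; inactive = mean growth activity above -80%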;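 also: 0% = DMSO wells and -100% = levofloxacin 16 µg/mL wells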
T cruzi growth-1 – T. cruzi proliferation inhibition. T. cruzi beta-gal in NIH3T3, GalScreen luminescence, 90 h. inhibition, % at 8.34 µM. AID 624255. 77,000 tested, 5.9% active;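 active = mean inhibition above about 93%, with at least 55% of replicates each passing it, limit read from the data, passing the limit was not always enough; inconclusive = only one of those two conditions holds; inactive = neither condition holds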
Pf Dd2 inh – blocks growth of Plasmodium falciparum Dd2 parasites | P. falciparum Dd2 growth, SYBR Green, 72 h; hits give low values | activity change, % at 10 µM | 94,000 tested, 2.3% active | AID 1159554; in the data active = activity change below about -80%; inconclusive = no clear call, values can overlap the other calls
T cruzi growth-2 – blocks T. cruzi growth in NIH3T3 host cells | inhibition, % at 8.35 µM | 5,600 tested, 72% active | T. cruzi beta-gal in NIH3T3, GalScreen luminescence, 90 h | AID 651739 | shares compounds with T cruzi growth-1;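 active = mean replicate inhibition above about 95% and at least 55% of replicates individually reaching it, limit read from the data; inconclusive = only one of the two criteria is met; inactive = neither criterion is met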
T cruzi growth-3 – Trypanosoma cruzi proliferation inhibition; shares compounds with T cruzi growth-1; T. cruzi beta-gal in NIH3T3, GalScreen luminescence, 90 h; inhibition, % at 2.09 µM; 5,600 tested, 21% active;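 active = mean inhibition above about 95%, with at least 55% of replicates also reaching it, limit read from the data; inconclusive = meets just one of the two conditions; inactive = meets neither condition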;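 also: plate controls were neutral control median for no effect and positive control median for full effect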
NIH3T3 tox – cytotoxicity in mouse NIH/3T3 fibroblasts | NIH/3T3 viability, CellTiter-Glo ATP luminescence, 90 h | cytotoxicity (signal decrease), % at 8.35 µM | shares compounds with T cruzi growth-1 | 5,600 tested, 14% active;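 active = mean signal decrease across replicates above about 35% based on untreated-well scatter, with enough replicates individually passing, limit read from the data; inconclusive = no rule stated though some were filed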;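 also: 0% = median of neutral control wells and 100% = median of positive control wells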
NIH3T3 tox 2 – cytotoxicity in mouse NIH/3T3 fibroblasts; shares compounds with T cruzi growth-1; NIH/3T3 viability, CellTiter-Glo ATP luminescence, 90 h; inhibition, % at 24.9 µM; 5,600 tested, 56% active; AID 651744;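 active = mean loss of cell viability signal at or above a set limit, and enough replicates individually reaching it; inconclusive = meets only the mean limit or only the replicate share; inactive = meets neither condition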;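 also: 0% = median of neutral control wells and 100% = median of positive control wells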
The depositor's hits bear a star; ? = inconclusive; nt = not tested or not shown; ! = repeats disagree. Hits are enriched below; roughly 6.7% of the tested compounds scored in any of these assays.

SMILES | C diff HTS | T cruzi growth-1 | Pf Dd2 inh | T cruzi growth-2 | T cruzi growth-3 | NIH3T3 tox | NIH3T3 tox 2
C[C@H](CO)N1C[C@H](C)[C@@H](CN(C)C(=O)c2ccc3c(c2)OCO3)Oc2ncc(C#CCN(C)C)cc2C1=O | -0.9 | nt | 13.2 | nt | nt | nt | nt
C[C@H]1CN([C@@H](C)CO)C(=O)c2cccc(NC(=O)c3ccc(-c4nccs4)cc3)c2O[C@@H]1CN(C)Cc1ccc(C(F)(F)F)cc1 | nt | 109.3* | -71.2 | 94.8 | 87.0 | -4.4 | 83.7*
CCS(=O)(=O)N1CCCCN2[C@H](CO)[C@@H](c3ccc(-c4ccccc4F)cc3)[C@H]2C1 | -5.1 | 84.4 | -15.2 | nt | nt | nt | nt
O=C(NC1CCCC1)N1CCCCN2[C@H](CO)[C@H](c3ccc(-c4ccccc4)cc3)[C@@H]2C1 | -13.9 | 112.7* | 15.6 | 113.4* | 78.7 | -16.8 | 63.0*
CN1C(=O)c2cc(NC(=O)c3cccc(C(F)(F)F)c3)ccc2OC[C@@H]2O[C@H](CC(=O)NCCN3CCCC3)CC[C@@H]21 | -8.5 | 98.0* | 0.0 | 99.3* | 81.6 | -6.0 | 6.6
COc1cccc(C(=O)Nc2ccc3c(c2)C(=O)N(C)C[C@@H](OC)[C@H](C)CN(CC2CC2)[C@@H](C)CO3)c1 | nt | 1.9 | -7.4 | nt | nt | nt | nt
CCCN(C)C[C@@H]1Oc2cc(C#CC3CCCCC3)ccc2S(=O)(=O)N([C@H](C)CO)C[C@H]1C | 32.4 | 78.9 | -20.2 | nt | nt | nt | nt
O=C(C[C@@H]1CC[C@@H](NC(=O)C2CC2)[C@@H](CO)O1)NC1CCC1 | nt | -8.0 | 11.2 | nt | nt | nt | nt
CCC(=O)N(C)C[C@@H]1Oc2cc(C#CC3CCCCC3)ccc2S(=O)(=O)N([C@@H](C)CO)C[C@H]1C | -16.9 | 114.4* | -65.4 | 98.1* | 54.4 | 17.9 | 80.0*
CO[C@H]1CN(C)C(=O)c2cc(NC(=O)NC(C)C)ccc2OC[C@H](C)NC[C@@H]1C | -0.1 | -29.6 | 23.8 | nt | nt | nt | nt
COc1ccc(NC(=O)Nc2ccc3c(c2)C(=O)N([C@H](C)CO)C[C@@H](C)[C@@H](CN(C)Cc2ccc4c(c2)OCO4)OCCCC[C@H](C)O3)cc1 | 11.5 | 92.2 | -72.2 | nt | nt | nt | nt
CC(C)CC#Cc1ccc2c(c1)O[C@H](CN(C)C(=O)c1ccccc1)[C@@H](C)CN([C@@H](C)CO)S2(=O)=O | 7.3 | 122.4* | -58.7 | 102.5* | 93.0 | 33.7 | 104.9*
C[C@@H]1CCCCO[C@H](CN(C)CC2CCCCC2)[C@H](C)CN([C@@H](C)CO)C(=O)c2cc(NC(=O)NC3CCCCC3)ccc2O1 | nt | 35.3 | -53.2 | nt | nt | nt | nt
COCC#Cc1ccc2c(c1)O[C@@H](CN(C)CC1CCCCC1)[C@H](C)CN([C@@H](C)CO)S2(=O)=O | 3.1 | ? | -54.1 | 102.7* | 90.3 | ? | 105.0*
C[C@@H]1CN([C@@H](C)CO)C(=O)c2cccc(NC(=O)C3CC3)c2O[C@@H]1CN(C)Cc1ccc2c(c1)OCO2 | 0.5 | -20.2 | 0.2 | nt | nt | nt | nt
COc1ccc(CN(C)C[C@@H]2Oc3c(NC(=O)Nc4ccc(OC)cc4)cccc3C(=O)N([C@H](C)CO)C[C@H]2C)cc1 | -0.6 | -8.8 | -0.7 | nt | nt | nt | nt
CC(C)C#Cc1ccc([C@H]2[C@@H](CO)N3CCCCN(S(=O)(=O)Cc4ccccc4)C[C@@H]23)cc1 | -8.0 | 109.4* | 4.6 | 108.5* | 64.7 | 26.7 | 11.9
O=C(C[C@H]1CC[C@@H]2[C@H](COC[C@@H](O)CN2Cc2ccc3c(c2)OCO3)O1)Nc1ccc(-c2ccccc2)cc1 | 80.0 | 89.1 | -32.3 | nt | nt | nt | nt
C[C@H]1CN([C@@H](C)CO)C(=O)c2cc(NS(=O)(=O)c3ccc(Cl)cc3)ccc2O[C@H]1CN(C)S(=O)(=O)c1cn(C)cn1 | 1.0 | 82.6 | -0.1 | nt | nt | nt | nt
CC(C)CNC(=O)[C@@H]1c2ccccc2C(=O)N(CC23CC4CC(CC(C4)C2)C3)[C@H]1c1ccc(CO)cc1 | 4.5 | nt | nt | nt | nt | nt | nt
COc1cccc(C#Cc2ccc3c(c2)O[C@H](CN(C)C(C)=O)[C@H](C)CN([C@@H](C)CO)S3(=O)=O)c1 | -10.3 | 49.7 | -48.6 | nt | nt | nt | nt
COc1ccccc1C#Cc1ccc2c(c1)O[C@H](CN(C)C)[C@H](C)CN([C@@H](C)CO)S2(=O)=O | -5.0 | nt | -41.8 | nt | nt | nt | nt
Cc1ccc(S(=O)(=O)N(C)C[C@H]2OCCCC[C@H](C)Oc3ccc(NC(=O)Nc4cccc5ccccc45)cc3C(=O)N([C@H](C)CO)C[C@H]2C)cc1 | 1.0 | nt | -79.4 | nt | nt | nt | nt
C[C@H]1CN([C@@H](C)CO)C(=O)c2cc(NC(=O)Nc3ccc4c(c3)OCO4)ccc2O[C@H]1CN(C)Cc1ccc(C(=O)Nc2ccccc2N)cc1 | -4.2 | 97.9* | -3.3 | 85.5 | 78.7 | 1.6 | 9.6
COc1ccccc1C#Cc1ccc2c(c1)[C@@H]1[C@@H](CCN1C(=O)c1ccncc1)[C@H](CO)N2 | 12.5 | nt | -63.1 | nt | nt | nt | nt
SMILES | C diff HTS | T cruzi growth-1 | Pf Dd2 inh | T cruzi growth-2 | T cruzi growth-3 | NIH3T3 tox | NIH3T3 tox 2
COc1ccc(NC(=O)N2CCC3(CC2)CN(C(C)=O)[C@@H](CO)c2[nH]c4cc(OC)ccc4c23)cc1 | 0.0 | nt | -45.2 | nt | nt | nt | nt
CCCC(=O)Nc1ccc2c(c1)C(=O)N(C)C[C@@H](OC)[C@H](C)CN(C(=O)c1cnccn1)[C@H](C)CO2 | 0.9 | 14.4 | 25.6 | nt | nt | nt | nt
CCCN1C[C@H](C)[C@H](OC)CN(C)C(=O)c2cc(NS(=O)(=O)c3cn(C)cn3)ccc2OC[C@@H]1C | nt | -10.7 | 21.9 | nt | nt | nt | nt
CC(C)C#Cc1ccc2c(c1)O[C@@H](CN(C)Cc1cncnc1)[C@@H](C)CN([C@H](C)CO)S2(=O)=O | 4.6 | 29.7 | -3.4 | nt | nt | nt | nt
Cc1ccccc1S(=O)(=O)N(C)C[C@H]1OCc2ccccc2-c2c(n(C)c3ccccc23)C(=O)N([C@@H](C)CO)C[C@@H]1C | nt | ? | -85.1* | 100.8* | 83.7 | 10.2 | ?
COCC(=O)N(C)C[C@H]1Oc2ncc(C#CC3(O)CCCC3)cc2C(=O)N([C@H](C)CO)C[C@H]1C | -3.1 | 8.5 | 14.1 | nt | nt | nt | nt
COc1ccc(S(=O)(=O)N(C)C[C@H]2Oc3cc(C#CC4CCCCC4)ccc3S(=O)(=O)N([C@H](C)CO)C[C@H]2C)cc1 | nt | 54.6 | -66.2 | nt | nt | nt | nt
CCCC#Cc1ccc2c(c1)O[C@@H](CN(C)C(=O)C1CCC1)[C@@H](C)CN([C@@H](C)CO)S2(=O)=O | -1.2 | 104.9* | -28.7 | 110.0* | 42.0 | -21.9 | -36.8
COc1ccc(NC(=O)Nc2ccc3c(c2)C(=O)N([C@H](C)CO)C[C@H](C)[C@H](CN(C)C(=O)Nc2ccc(C(F)(F)F)cc2)OCCCC[C@H](C)O3)cc1 | -6.1 | ? | 25.9 | 108.6* | 98.7* | 5.0 | 6.9
C[C@@H]1CCCCO[C@H](CN(C)C(=O)c2ccncc2)[C@@H](C)CN([C@H](C)CO)C(=O)c2cc(NC(=O)C3CCCCC3)ccc2O1 | -2.0 | 0.9 | -8.8 | nt | nt | nt | nt
